# Laboratory results taken from PubChem BioAssay (NCATS).
# Unmarked numbers belong to inactive results. Results filed as inconclusive are left out. Entries that show only a call come without a potency. Active and inactive are the calls of the source. Calls come from the whole dose curve; as a rule, active = well fitted curve in the direction sought with a large enough effect; inconclusive = small, poorly fitted or top-dose-only effect, or another doubt; inactive = no such curve, though single readings can be large; an effect the other way counts as inactive or inconclusive.
# Legend:
# [1] = Primary redox qHTS assay for identification of artifact compounds. (AID 1845223)
# In short: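 Amplex Red (25 uM) and HRP (250 mU/mL) in HBSS, with compounds for 15 min, then 250 uM DTT for 30 min, room temperature, dark. Fluorescence 525/598 nm read; normalized to DMSO and 10 uM DA3003; Hill fit.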
# [2] = target: Cytochrome P450 3A4 (Homo sapiens) (UniProt P08684); assay: qHTS for inhibitors of CYP3A4 against the NCATS DSHEA and TCM libraries (AID 1919971);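 note: inhibition lowers luminescence from luciferin made by CYP3A4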
# In short: (§1)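 Luminescent P450-Glo readout. Enzyme plus pro-luciferin substrate in manufacturer buffer (typically 100 mM KPO4); 15 min RT preincubation; 1x NADPH regenerating system, 30-45 min RT in the dark; detection reagent 30 min.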
# [3] = target: Cytochrome P450 2D6 (Homo sapiens) (UniProt P10635); assay: qHTS for inhibitors of CYP2D6 against the NCATS DSHEA and TCM libraries (AID 1919972)
# In short: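 Steps: enzyme plus luciferin substrate dispensed; test substances pinned; 15 min RT; 1x NADPH regenerating solution added, 30–45 min RT protected from light; detection reagent, 30 min RT; luminescence measured. Minus-enzyme wells as background.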
# [4] = target: Cytochrome P450 2C9 (Homo sapiens) (UniProt P11712); assay: qHTS for inhibitors of CYP2C9 against the NCATS DSHEA and TCM libraries (AID 1919973);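 note: luminogenic pro-luciferin CYP2C9 substrate turned into luciferin with NADPH regeneration; series mostly up to about 34 µM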
# In short: as §1
# [5] = target: Cytochrome P450 2C19 (Homo sapiens) (UniProt P33261); assay: qHTS for inhibitors of CYP2C19 against the NCATS DSHEA and TCM libraries (AID 1919974);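 note: luminescence from luciferin released by CYP2C19 oxidation of a pro-luciferin substrate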
# In short: as §1
# [6] = KB-3-1 P-gp reporter qHTS against the NCATS DSHEA and TCM libraries (AID 1919975)
# In short: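 Cell viability by CellTiter-Glo luminescence following ~72 h compound exposure (concentration-response). Uses parental, non-P-gp-overexpressing KB-3-1 line, 500 cells/well in DMEM/10% FBS, attached ~4 h before dosing.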
# [7] = target: Cytochrome P450 1A2 (Homo sapiens) (UniProt P05177); assay: qHTS for inhibitors of CYPIA2 against the NCATS DSHEA and TCM libraries (AID 1919976);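 note: light from luciferin formed by CYP1A2 from a pro-luciferin substrate; series mostly up to about 37 µM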
# In short: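 Human CYP1A2 with its pro-luciferin substrate in supplier buffer (typically 100 mM KPO4) was pre-incubated with compounds 15 min at RT. Reaction was started with 1x NADPH regeneration solution and run 30-45 min at RT in the dark, then luminescence was read after P450-Glo detection reagent (30 min RT).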
# [8] = qHTS Counterscreen for compound interference against the NCATS DSHEA and TCM libraries (AID 1919978); conditions: firefly luciferase detection reagent interference, luminescence;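 note: compounds preincubated with 1 µM D-luciferin or buffer before detection reagent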
# In short: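 With 1 uM D-luciferin or phosphate buffer only, compounds at final 19.5 nM–39.8 uM were incubated for 15 min at room temperature. Luciferase detection reagent was then added, and luminescence was measured after a further 30 min at room temperature.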
# [9] = Dual reporter qHTS for agonist of Pregnane X Receptor (hPXR) against the NCATS DSHEA and TCM libraries: Fluorescence readout (AID 1920058)
# From the text: Assay Development and Screening Technology Laboratory (ADST)
# National Center for Advancing Translational Sciences (NCATS), Rockville, MD
# National Institute of Health (NIH), Bethesda, Maryland
# Dietary Supplements and Natural Products have minor oversight of their safety and efficacy. We assembled a collection of Dietary Supplements and Natural Products (DSNP) as well as Traditional Chinese Medicinal (TCM) Plant extracts, which were screened against an in vitro panel of assays, including a liver cytochrome p450 enzyme panel, CAR/PXR signaling pathways, and P-gp transporter assays, to assess their activity. This pipeline facilitated the interrogation of Natural Product-Drug Interaction (NaPDI) through prominent metabolizing pathways. In addition, we compared the activity profiles of the DSNP/TCM substances with those of an approved drug collection. Many of the approved drugs have well-annotated mechanisms of action (MOA) while the MOAs for most of the DSNP and TCM samples remain unknown. Based on the premise that compounds with similar activity profiles tend to share similar targets or MOA, we clustered the library activity profiles to identify overlap with the NCATS Pharmaceutical Collection to predict the MOAs of the DSNP/TCM substances. Overall, we highlight four significant bioactivity profiles (measured by p-values) as examples of this prediction. To assess broad cytotoxicity, we employed screening against a HepG2 cell line. In addition, transporter-mediated drug interactions are utilized in the characterization of DDIs using a P-glycoprotein (P-gp) assays. To profile potential P-gp activity, a differential cell viability was measured against two cell lines: a parental KB-3-1 human cervical adenocarcinoma cell line and the drug-resistant subline KB-8-5-11 that overexpresses P-gp.
# To this end, we profiled both collections for potential CAR and/or PXR activity, employing a previously published 1536-well qHTS assay.
# [1] Lee TD, et al. A High-Throughput Screen of a Library of Therapeutics Identifies Cytotoxic Substrates of P-glycoprotein. Mol Pharmacol. Nov 2019;96(5):629-640. doi:10.1124/mol.119.115964
# For PXR luciferase reporter gene assays, we used hPXR-LucHepG2cells provided by Dr. Taosheng Chen (Department of Chemical Biology and Therapeutics, St. Jude Children's Research Hospital). Cells were cultured in EMEM supplemented with 10% fetal bovine serum, 100U/mL penicillin and 100ug/mL streptomycin, and 500ug/mL of geneticin.
# PROTOCOL TABLE (as described by Inglese J, Shamu CE and Guy RK. 2007)
# SEQUENCE No. (e.g., 1, 2, 3, etc.); PARAMETER (e.g., Cells, Incubation, Reagent, etc.); VALUE; DESCRIPTION.
# 1; Cells; 5 uL; hPXR-LucHepG2; white solid-bottom Greiner plate.
# 2; Incubation; 5h; 37C, 95% humidity, 5% CO2
# 3; Compounds and control; 23 nL; Kalypsis pintool (Wako USA).
# 4; Reagent; 1uL; rifampicin (RIF) in the antagonist mode.
# 6; Reagent; 1 uL; CellTiter-Fluor detection reagent.
# 7; Incubation; 1 hr; 37C, 5% CO2.
# 8; Read; Fluorescence; ViewLux plate reader.
# 9; Reagent; 4 uL; ONE-Glo Luciferase detection reagent.
# 10; Incubation; 30 min; room temperature.
# 11; Read; Luminescence; ViewLux plate reader.
# NOTES (numbers refer to Sequence numbers above)
# 1. Briefly, 5uL of hPXR-LucHepG2 cells in phenol red-free DMEM containing 5% charcoal-stripped FBS, 1 mM sodium pyruvate (Invitrogen), 2 mM L-glutamine (Invitrogen), and 100 U/mL penicillin and 100ug/mL streptomycin were dispensed using a BioRAPTR FRD at 4 x 10^5cells/mL (2000cells/well) in tissue culture-treated 1536-well white assay plates (GreinerBio-One).
# 2. Plates were incubated for 5h at 37C, 95% humidity, and 5% CO2 to allow for cell attachment.
# 3. Compounds (final concentration for most substances ranged from 15.6 nM to 45.9 µM), positive control rifampicin (RIF; final concentration range of 2.8 nM to 92 µM for the agonist mode), and cytotoxicity control tetraoctyl ammonium bromide (final concentration of 92 µM) were transferred (23 nL) via pintool (Wako Automation).
# 4-5. […]
# [10] = target: Nuclear receptor subfamily 1 group I member 2 (Homo sapiens) (UniProt O75469); assay: Dual reporter qHTS for agonist of Pregnane X Receptor (hPXR) against the NCATS DSHEA and TCM libraries: Luminescence readout (AID 1920059)
# In short: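 hPXR-LucHepG2 cells in phenol red-free DMEM with 5% charcoal-stripped FBS, 2000 cells/well, attached 5 h, then exposed 24 h at 37C to compounds; rifampicin as positive agonist control (2.8 nM–92 uM). Luciferase luminescence read.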
# Sequence of Cytochrome P450 2D6 (Homo sapiens) (P10635 whole entry, looked up): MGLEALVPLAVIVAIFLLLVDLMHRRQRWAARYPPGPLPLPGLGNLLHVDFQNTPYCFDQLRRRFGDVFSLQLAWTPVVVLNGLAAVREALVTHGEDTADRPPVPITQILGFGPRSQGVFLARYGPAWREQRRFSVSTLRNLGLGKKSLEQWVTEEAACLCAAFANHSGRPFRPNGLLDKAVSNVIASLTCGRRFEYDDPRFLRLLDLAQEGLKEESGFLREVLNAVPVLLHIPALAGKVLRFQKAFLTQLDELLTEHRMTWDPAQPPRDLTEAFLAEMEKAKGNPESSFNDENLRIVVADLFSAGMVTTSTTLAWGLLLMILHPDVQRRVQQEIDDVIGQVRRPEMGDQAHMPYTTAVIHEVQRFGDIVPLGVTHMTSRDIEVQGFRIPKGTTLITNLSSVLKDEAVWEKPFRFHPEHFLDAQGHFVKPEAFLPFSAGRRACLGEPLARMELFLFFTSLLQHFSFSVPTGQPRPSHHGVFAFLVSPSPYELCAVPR
# Sequence of Cytochrome P450 2C19 (Homo sapiens) (P33261 whole entry, looked up): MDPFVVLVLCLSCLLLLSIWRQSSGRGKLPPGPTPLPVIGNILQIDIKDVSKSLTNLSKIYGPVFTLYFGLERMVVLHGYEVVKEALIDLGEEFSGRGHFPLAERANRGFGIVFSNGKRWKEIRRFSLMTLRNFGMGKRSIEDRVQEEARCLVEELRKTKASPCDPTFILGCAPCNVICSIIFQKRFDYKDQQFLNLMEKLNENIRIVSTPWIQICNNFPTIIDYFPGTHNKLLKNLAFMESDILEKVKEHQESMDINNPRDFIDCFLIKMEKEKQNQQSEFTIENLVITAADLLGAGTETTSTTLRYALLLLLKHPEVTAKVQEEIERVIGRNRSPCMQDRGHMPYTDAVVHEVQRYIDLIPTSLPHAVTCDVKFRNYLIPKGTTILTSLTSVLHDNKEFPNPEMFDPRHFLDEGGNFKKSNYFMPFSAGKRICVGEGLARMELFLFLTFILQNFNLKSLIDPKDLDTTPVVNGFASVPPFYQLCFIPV
# Sequence of Cytochrome P450 1A2 (Homo sapiens) (P05177 whole entry, looked up): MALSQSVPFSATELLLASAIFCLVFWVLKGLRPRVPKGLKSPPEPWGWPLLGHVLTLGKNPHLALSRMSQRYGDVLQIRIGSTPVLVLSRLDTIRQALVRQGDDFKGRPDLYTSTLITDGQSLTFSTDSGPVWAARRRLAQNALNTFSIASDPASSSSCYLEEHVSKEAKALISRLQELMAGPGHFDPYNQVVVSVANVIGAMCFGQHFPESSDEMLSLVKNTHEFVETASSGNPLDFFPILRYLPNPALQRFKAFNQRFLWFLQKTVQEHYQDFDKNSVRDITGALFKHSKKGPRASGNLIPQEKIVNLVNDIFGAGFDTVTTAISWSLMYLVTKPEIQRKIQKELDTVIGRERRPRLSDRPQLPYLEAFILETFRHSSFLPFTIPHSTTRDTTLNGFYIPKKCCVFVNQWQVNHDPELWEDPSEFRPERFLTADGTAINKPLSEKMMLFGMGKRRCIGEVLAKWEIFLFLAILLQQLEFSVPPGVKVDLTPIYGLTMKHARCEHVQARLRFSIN
# Sequence of Cytochrome P450 3A4 (Homo sapiens) (P08684 whole entry, looked up): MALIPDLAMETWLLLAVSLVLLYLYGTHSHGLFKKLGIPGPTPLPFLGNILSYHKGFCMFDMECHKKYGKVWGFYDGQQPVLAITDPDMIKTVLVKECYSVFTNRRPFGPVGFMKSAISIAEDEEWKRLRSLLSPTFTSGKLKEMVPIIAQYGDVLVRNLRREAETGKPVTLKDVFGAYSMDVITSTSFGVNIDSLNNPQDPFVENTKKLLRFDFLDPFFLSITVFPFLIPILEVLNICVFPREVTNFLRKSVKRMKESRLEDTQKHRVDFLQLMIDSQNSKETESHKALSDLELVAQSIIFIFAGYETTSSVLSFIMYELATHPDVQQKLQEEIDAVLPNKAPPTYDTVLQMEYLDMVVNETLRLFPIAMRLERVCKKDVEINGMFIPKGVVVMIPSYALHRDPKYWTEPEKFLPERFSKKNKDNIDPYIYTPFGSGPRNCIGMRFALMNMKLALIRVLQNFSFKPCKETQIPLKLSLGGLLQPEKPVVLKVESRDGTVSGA
# Sequence of Nuclear receptor subfamily 1 group I member 2 (Homo sapiens) (O75469 whole entry, looked up): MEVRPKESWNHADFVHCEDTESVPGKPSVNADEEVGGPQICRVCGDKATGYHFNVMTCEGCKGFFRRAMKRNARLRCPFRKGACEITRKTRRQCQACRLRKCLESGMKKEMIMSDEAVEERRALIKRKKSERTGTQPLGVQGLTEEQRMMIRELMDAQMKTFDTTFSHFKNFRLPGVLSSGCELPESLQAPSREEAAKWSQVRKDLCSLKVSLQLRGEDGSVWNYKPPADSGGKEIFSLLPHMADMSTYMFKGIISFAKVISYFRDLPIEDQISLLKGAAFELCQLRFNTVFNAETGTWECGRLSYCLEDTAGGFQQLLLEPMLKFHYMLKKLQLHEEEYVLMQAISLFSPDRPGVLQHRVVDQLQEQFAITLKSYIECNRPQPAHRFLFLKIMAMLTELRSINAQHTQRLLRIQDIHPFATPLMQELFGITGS
# Sequence of Cytochrome P450 2C9 (Homo sapiens) (P11712 whole entry, looked up): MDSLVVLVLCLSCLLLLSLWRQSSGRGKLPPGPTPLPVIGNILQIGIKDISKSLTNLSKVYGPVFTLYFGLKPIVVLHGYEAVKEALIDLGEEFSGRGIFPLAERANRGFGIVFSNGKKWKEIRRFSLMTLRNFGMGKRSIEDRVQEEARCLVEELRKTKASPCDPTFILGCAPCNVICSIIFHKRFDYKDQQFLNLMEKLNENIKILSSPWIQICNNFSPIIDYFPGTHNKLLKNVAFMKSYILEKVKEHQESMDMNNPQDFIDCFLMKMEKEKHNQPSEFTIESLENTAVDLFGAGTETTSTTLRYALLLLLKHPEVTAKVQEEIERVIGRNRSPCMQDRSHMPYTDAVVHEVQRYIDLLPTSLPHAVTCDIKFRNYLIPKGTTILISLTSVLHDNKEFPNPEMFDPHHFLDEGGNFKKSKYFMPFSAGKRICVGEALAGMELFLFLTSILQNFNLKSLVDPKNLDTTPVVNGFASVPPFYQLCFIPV
compound,measurement,setting,value
CC(/C=C/C1(O)C(C)(C)CC(O)CC1(C)O)OC1OC(CO)C(O)C(O)C1O (stereo unspecified),Potency,[1],inactive
C=C1CC[C@@H]2[C@](C)(CC[C@H](O)[C@@]2(C)CCC=C(C)C)[C@@H]1Cc1c[nH]c2ccccc12,Potency,[1],inactive
C[C@@H]1C(=O)O[C@H]2CC34[C@H]5C[C@@H](C(C)(C)C)C36[C@@H](OC(=O)[C@@H]6O)OC4(C(=O)O5)[C@]21O (stereo partly specified),Potency,[1],inactive
COc1ccc2c(c1O)OC[C@H]1c3ccc(O)cc3O[C@@H]21,Potency,[1],inactive
CCN[C@@H]1C[C@H](N)[C@@H](O[C@H]2OC(CN)=CC[C@H]2N)[C@H](O)[C@H]1O[C@H]1OC[C@](C)(O)[C@H](NC)[C@H]1O,Potency,[1],inactive
CCCCCCCC(=O)O,outcome,[2],inactive
same,outcome,[3],inactive
same,Potency,[4],inactive
same,Potency,[5],inactive
same,outcome,[6],inactive
same,outcome,[7],inactive
same,max response,[8],5.32%
same,outcome,[9],inactive
same,outcome,[10],inactive
COCC(=O)N1CCc2cc(-c3csc(NC(=O)c4cc(OC)cc(OC)c4)n3)ccc21,Potency,[1],inactive
Oc1cc(O)c2c(c1)OC(c1ccc(O)c(O)c1)C(O)C2 (stereo unspecified),outcome,[2],inactive
same,outcome,[3],inactive
same,Potency,[4],inactive
same,Potency,[5],inactive
same,outcome,[6],inactive
same,outcome,[7],inactive
same,max response,[8],0.755%
same,outcome,[9],inactive
same,outcome,[10],inactive
CC1(C)CC[C@]2(C(=O)O)CC[C@]3(C)C(=CCC4[C@@]5(C)CC[C@H](O[C@@H]6O[C@H](C(=O)O)[C@@H](O)[C@H](O)[C@H]6O)C(C)(CO)C5CC[C@]43C)C2C1 (stereo partly specified),Potency,[1],inactive
CC(CO[C@@H]1O[C@H](COC(=O)/C=C/c2ccc(O)c(O)c2)[C@@H](O)[C@H](O)[C@H]1O)C1(O)COC(=O)C1 (stereo partly specified),Potency,[1],inactive
